Assay results published in PubChem BioAssay (NCI).
The panel holds about 83,000 compounds, 20% with a hit somewhere; the sample as a whole holds those more often.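 Growth was measured after 48 h exposure to one concentration of compound in 96-well plates. Values under 10 count as active.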 Values without a mark were called inactive. The source made the active and inactive calls.

Assays:
Experiment in all cases: NCI-60 one-dose screen, 48 h (100 = growth as untreated, 0 = no growth, -100 = all killed)
Conditions in all cases: 10 µM
SK-MEL-2 melanoma = tested on: SK-MEL-2 melanoma
SN12C renal = tested on: SN12C renal
UO-31 renal = tested on: UO-31 renal
TK-10 renal = tested on: TK-10 renal
ACHN renal = tested on: ACHN renal
CAKI-1 renal = tested on: CAKI-1 renal
A498 renal = tested on: A498 renal
CCRF-CEM leukemia = tested on: CCRF-CEM leukemia
MOLT-4 leukemia = tested on: MOLT-4 leukemia
SR leukemia = tested on: SR leukemia
RPMI-8226 leukemia = tested on: RPMI-8226 leukemia
OVCAR-8 ovarian = tested on: OVCAR-8 ovarian
OVCAR-5 ovarian = tested on: OVCAR-5 ovarian
OVCAR-4 ovarian = tested on: OVCAR-4 ovarian
SK-OV-3 ovarian = tested on: SK-OV-3 ovarian
IGROV1 ovarian = tested on: IGROV1 ovarian
OVCAR-3 ovarian = tested on: OVCAR-3 ovarian
HS 578T breast = tested on: HS 578T breast
NCI/ADR-RES ovarian = tested on: NCI/ADR-RES ovarian

SMILES | growth (SK-MEL-2 melanoma) | growth (SN12C renal) [%] | growth (UO-31 renal) | growth (TK-10 renal) [%] | growth (ACHN renal) | growth (CAKI-1 renal) [%] | growth (A498 renal) | growth (CCRF-CEM leukemia) | growth (MOLT-4 leukemia) | growth (SR leukemia) | growth (RPMI-8226 leukemia) | growth (OVCAR-8 ovarian) | growth (OVCAR-5 ovarian) [%] | growth (OVCAR-4 ovarian) | growth (SK-OV-3 ovarian) | growth (IGROV1 ovarian) [%] | growth (OVCAR-3 ovarian) | growth (HS 578T breast) [%] | growth (NCI/ADR-RES ovarian)
Cc1ccc(C(=O)O)c(N)c1C | 89.3% | 106 | 57.6% | 122 | 103% | 92.6 | 108% | 93.4% | 93.6% | 98.4% | 98.7% | 100% | 106 | 99.3% | 93.5% | 91 | 104% | 106 | 106%
Cc1cc(C)c2c(Nc3ncnc4c3sc3nc(C)cc(C)c34)n[nH]c2n1 | 114% | 99.3 | 90.9% | 104 | 93.6% | 101 | 92.3% | 95.3% | 94.1% | 94% | 98.9% | 97.8% | 95.2 | 86.3% | 106% | 120 | 101% | 105 | 100%
COc1ccc(CCc2nc3cc(-c4c(C)noc4C)ccc3n2CCN2CCOCC2)cc1 | 49.6% | 31.2 | 4.71% (active) | 24 | -0.152% (active) | 57.2 | 58.6% | 42.7% | 73% | 39% | -5.7% (active) | 34.6% | 49.8 | 30.8% | 88.1% | 48.3 | 3.29% (active) | 50.2 | 57.1%
COc1cc(C(c2c[nH]c3ccccc23)N2CCCC2)ccc1OCc1ccccc1 (configuration not stated) | 81.6% | 74.9 | 24.7% | 76.6 | 73.2% | 53.3 | 71.6% | 16.2% | 26.1% | 34.9% | 32.3% | 80.4% | 97.1 | 91.8% | 89.5% | 48.1 | 75.5% | 57.2 | 76.5%
COc1cc(Cl)cc(-c2nn(-c3cccc(NC(=O)Nc4cccc(C(F)(F)F)c4)c3)cc2-c2ccncc2)c1 | -36.7% (active) | 13.9 | -4.59% (active) | 23.4 | 5.44% (active) | 16.1 | -6.74% (active) | 3.34% (active) | -9.16% (active) | -13.5% (active) | -14.2% (active) | -12.3% (active) | 34.1 | 3.28% (active) | 14.2% | 28.8 | -0.412% (active) | 23.1 | 3.58% (active)
Cc1ccc(-n2nnc3c(sc4ccccc43)c2=O)cc1 | 83% | 76.7 | 9.98% (active) | 56.7 | 15.2% | 48.7 | 102% | 76.3% | 90.6% | 75.1% | 46.1% | 50% | 90.3 | -23.6% (active) | 9.88% (active) | 23.5 | 37.1% | 23 | 53.7%
COc1ccc(-c2nnc(COc3ccc(NC(=O)Nc4ccccc4)cc3F)o2)cc1 | 79.4% | 91.1 | 68.9% | 101 | 77.6% | 83.6 | 64% | 61.2% | 58.7% | 36.1% | 51.3% | 96.1% | 114 | 75.7% | 99.1% | 99.2 | 2.7% (active) | 82 | 97.4%
CCOC(=O)[C@@H]1[C@H](c2ccccc2)[C@H]([N+](=O)[O-])[C@H](c2cn(-c3ccccc3)nc2C)N1Cc1ccccc1 | 85.5% | 88.8 | 71.7% | 106 | 73.9% | 69 | 97.6% | 59.8% | 51.7% | 46.9% | 50% | 71.4% | 106 | 77.5% | 84.3% | 99.9 | 82.8% | 90.5 | 71.6%
